Laboratory results: PubChem BioAssay AID1159580 (chemical genetic matrix, 2015)
Out of some 5,500 compounds screened, about 2,000 (36%) were called active. About 18% were inconclusive and are not listed. Cut-off read from the data, not from the text of the source: active = normalized growth mostly below about 0.91 (no sharp cut-off); inconclusive = no clear call, values can overlap the other calls; inactive = mostly above about 0.92. The list shows a part of the results.

Assay: chemical genetic growth profiling, strain panel (AID 1159580);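 note: tested at 20 µM; growth read once vehicle control cultures reached saturation at 30 °C; 1 = growth at the plate median or of vehicle wells; lower values mean less growth of the strain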
Conditions: growth OD

Measured: normalized growth

CC(=O)N=c1sc(S(N)(=O)=O)nn1C
inactive: S. cerevisiae deletion strains, locus YJR075W, strain HOC1, active compounds read low 1 | S. cerevisiae deletion strains, locus YKL009W, strain mrt4, active compounds read low 1 | S. cerevisiae deletion strains, locus YKL068W, active compounds read low 1 | S. cerevisiae deletion strains, locus YKL085W, strain MDH1 (second series), active compounds read low 1.01 | S. cerevisiae deletion strains, locus YKL085W, strain MDH1, active compounds read low 1.01 | S. cerevisiae deletion strains, locus YKL160W, strain elf1, active compounds read low 1.01 | S. cerevisiae deletion strains, locus YKL190W, strain CNB1, active compounds read low 1.01 | S. cerevisiae deletion strains, locus YKR001C, strain vps1, active compounds read low 0.998 | S. cerevisiae deletion strains, locus YKR026C, strain gcn3, active compounds read low 1.01 | S. cerevisiae deletion strains, locus YKR091W, strain srl3, active compounds read low 1 | S. cerevisiae deletion strains, locus YLL001W, strain dnm1, active compounds read low 1.01 | S. cerevisiae deletion strains, locus YLL026W, active compounds read low 1.01 | S. cerevisiae deletion strains, locus YLL041C, strain sdh2, active compounds read low 1.01 | S. cerevisiae deletion strains, locus YLR027C, strain aat2, active compounds read low 1.01 | S. cerevisiae deletion strains, locus YLR039C, strain RIC1, active compounds read low 1.02 | S. cerevisiae deletion strains, locus YLR058C, strain SHM2, active compounds read low 1.01 | S. cerevisiae deletion strains, locus YLR102C, strain apc9, active compounds read low 1 | S. cerevisiae deletion strains, locus YLR113W, strain HOG1, active compounds read low 1.07 | S. cerevisiae deletion strains, locus YLR221C, strain rsa3, active compounds read low 1 | S. cerevisiae deletion strains, locus YLR258W, strain gsy2, active compounds read low 1.01 | S. cerevisiae deletion strains, locus YLR262C, strain YPT6 (second series), active compounds read low 1.02 | S. cerevisiae deletion strains, locus YLR262C, strain YPT6, active compounds read low 1.04 | S. cerevisiae deletion strains, locus YLR268W, strain sec22, active compounds read low 1 | S. cerevisiae deletion strains, locus YLR320W, strain mms22, active compounds read low 1.04 | S. cerevisiae deletion strains, locus YLR330W, strain CHS5, active compounds read low 1.01 | S. cerevisiae deletion strains, locus YLR342W, strain FKS1 (second series), active compounds read low 1.08 | S. cerevisiae deletion strains, locus YLR342W, strain FKS1, active compounds read low 1.02 | S. cerevisiae deletion strains, locus YLR357W, strain rsc2, active compounds read low 1.03 | S. cerevisiae deletion strains, locus YLR370C, strain arc18, active compounds read low 1.01 | S. cerevisiae deletion strains, locus YLR371W, strain rom2, active compounds read low 1.02 | S. cerevisiae deletion strains, locus YLR384C, strain iki3, active compounds read low 1 | S. cerevisiae deletion strains, locus YLR418C, strain cdc73, active compounds read low 1.04 | S. cerevisiae deletion strains, locus YML016C, strain PPZ1, active compounds read low 1.01 | S. cerevisiae deletion strains, locus YML032C, strain rad52, active compounds read low 0.993 | S. cerevisiae deletion strains, locus YML120C, strain ndi1, active compounds read low 1 | S. cerevisiae deletion strains, locus YML124C, strain tub3, active compounds read low 1.01 | S. cerevisiae deletion strains, locus YMR058W, strain fet3, active compounds read low 1.01 | S. cerevisiae deletion strains, locus YMR078C, strain ctf18, active compounds read low 1.01 | S. cerevisiae deletion strains, locus YMR125W, strain sto1, active compounds read low 1.01 | S. cerevisiae deletion strains, locus YMR129W, active compounds read low 1.01 | S. cerevisiae deletion strains, locus YMR205C, strain PFK2, active compounds read low 1.01 | S. cerevisiae deletion strains, locus YMR223W, strain ubp8, active compounds read low 1.03 | S. cerevisiae deletion strains, locus YMR231W, strain pep5, active compounds read low 1.01 | S. cerevisiae deletion strains, locus YMR307W, strain GAS1, active compounds read low 1.03 | S. cerevisiae deletion strains, locus YNL067W, strain RPL9B, active compounds read low 0.988 | S. cerevisiae deletion strains, locus YNL071W, strain lat1, active compounds read low 1.01 | S. cerevisiae deletion strains, locus YNL128W, strain TEP1, active compounds read low 1.04 | S. cerevisiae deletion strains, locus YNL153C, strain GIM3, active compounds read low 0.979 | S. cerevisiae deletion strains, locus YNL183C, strain NPR1, active compounds read low 0.984 | S. cerevisiae deletion strains, locus YNL209W, strain ssb2, active compounds read low 1.01 | S. cerevisiae deletion strains, locus YNL233W, strain BNI4, active compounds read low 0.967 | S. cerevisiae deletion strains, locus YNL248C, strain rpa49, active compounds read low 1.02 | S. cerevisiae deletion strains, locus YNL250W, strain rad50, active compounds read low 1.04 | S. cerevisiae deletion strains, locus YNL271C, strain bni1, active compounds read low 1 | S. cerevisiae deletion strains, locus YNL298W, strain CLA4, active compounds read low 1.01 | S. cerevisiae deletion strains, locus YNL307C, strain MCK1, active compounds read low 1.02 | S. cerevisiae deletion strains, locus YNL322C, strain KRE1 (second series), active compounds read low 1.01 | S. cerevisiae deletion strains, locus YNR049C, strain mso1, active compounds read low 1.01 | S. cerevisiae deletion strains, locus YNR052C, strain pop2, active compounds read low 1.02 | S. cerevisiae deletion strains, locus YOL006C, strain TOP1, active compounds read low 0.974 | S. cerevisiae deletion strains, locus YOL012C, strain htz1 1.13 | S. cerevisiae deletion strains, locus YOL147C, strain pex11, active compounds read low 1.01 | S. cerevisiae deletion strains, locus YOR001W, strain rrp6, active compounds read low 1.01 | S. cerevisiae deletion strains, locus YOR061W, strain CKA2, active compounds read low 1.01 | S. cerevisiae deletion strains, locus YOR069W, strain VPS5, active compounds read low 1.01 | S. cerevisiae deletion strains, locus YOR070C, strain gyp1, active compounds read low 1.02 | S. cerevisiae deletion strains, locus YOR080W, strain dia2, active compounds read low 1.02 | S. cerevisiae deletion strains, locus YOR083W, strain WHI5, active compounds read low 1.01 | S. cerevisiae deletion strains, locus YOR106W, strain vam3, active compounds read low 1.01 | S. cerevisiae deletion strains, locus YOR136W, strain idh2, active compounds read low 0.997 | S. cerevisiae deletion strains, locus YOR144C, strain elg1, active compounds read low 0.997 | S. cerevisiae deletion strains, locus YOR184W, strain ser1, active compounds read low 1.02 | S. cerevisiae deletion strains, locus YOR231W, strain MKK1, active compounds read low 1.08 | S. cerevisiae deletion strains, locus YOR265W, strain rbl2, active compounds read low 1.01 | S. cerevisiae deletion strains, locus YOR270C, strain vph1, active compounds read low 1.02 | S. cerevisiae deletion strains, locus YOR290C, strain snf2, active compounds read low 1.03 | S. cerevisiae deletion strains, locus YOR316C, strain cot1, active compounds read low 1 | S. cerevisiae deletion strains, locus YPL051W, strain arl3, active compounds read low 1.01 | S. cerevisiae deletion strains, locus YPL055C, strain LGE1, active compounds read low 0.939 | S. cerevisiae deletion strains, locus YPL078C, strain atp4, active compounds read low 1.01 | S. cerevisiae deletion strains, locus YPL106C, strain sse1, active compounds read low 1.03 | S. cerevisiae deletion strains, locus YPL240C, strain hsp82, active compounds read low 1.01 | S. cerevisiae deletion strains, locus YPL241C, strain CIN2, active compounds read low 1.01 | S. cerevisiae deletion strains, locus YPL256C, strain CLN2, active compounds read low 1.08 | S. cerevisiae deletion strains, locus YPR119W, strain clb2, active compounds read low 1 | S. cerevisiae deletion strains, locus YPR141C, strain kar3, active compounds read low 1.01 | S. cerevisiae deletion strains, locus YPR163C, strain tif3, active compounds read low 1.01 | S. cerevisiae deletion strains, locus YPR167C, strain met16, active compounds read low 1 | S. cerevisiae deletion strains, strain wtn01, active compounds read low 1 | S. cerevisiae strains, strain wild type, active compounds read low 1
